Measured values from PubChem BioAssay (NCI).
The panel holds about 79,000 compounds, 15% with a hit somewhere; the sample as a whole holds those more often. Calls of active or inactive are those of the source. No stated cut-off is given here; in the data, active means growth inhibition above about 70%; inactive means the rest.

Legend:
[1] = NCI Yeast Anticancer Drug Screen. Data for the rad50 strain (AID 155);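 further: 0% = growth of vehicle-only cultures of the same strain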; details: S. cerevisiae rad50 strain growth inhibition; at 50.0 µM; stronger effect = higher value
Outline: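 DNA repair mutant yeast, compound exposure, growth read-out; inhibition is taken relative to vehicle.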

[2] = NCI Yeast Anticancer Drug Screen. Data for the mec2-1 strain (AID 157); details: S. cerevisiae mec2-1 strain, at 50.0 µM, stronger effect = higher value
Outline: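 Yeast mec2-1 mutant treated with compound. Readout: growth inhibition vs vehicle controls.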

[3] = NCI Yeast Anticancer Drug Screen. Data for the sgs1 mgt1 strain (AID 161);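 further: 0% = growth of cultures given vehicle only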; details: S. cerevisiae sgs1 mgt1 strain, at 50.0 µM, stronger effect = higher value
Outline: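 Inhibition of yeast growth, normalised to vehicle-treated controls, is reported for a strain bearing genetic alterations in DNA damage repair.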

[4] = NCI Yeast Anticancer Drug Screen. Data for the cln2 rad14 strain (AID 165);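 further: 0% = growth equal to vehicle treated cultures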; details: S. cerevisiae cln2 rad14 strain, at 50.0 µM, stronger effect = higher value
Outline: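 cln2 rad14 yeast strain; compound exposure; growth inhibition read vs vehicle controls.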

[5] = NCI Yeast Anticancer Drug Screen. Data for the bub3 strain (AID 167); details: S. cerevisiae bub3 mutant strain, at 50.0 µM, stronger effect = higher value
Outline: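 In this screen, a yeast mutant lacking normal mitotic checkpoint function is challenged with compound. Relative growth versus vehicle gives the inhibition value.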

[6] = NCI Yeast Anticancer Drug Screen. Data for the mlh1 rad18 strain (AID 175); details: S. cerevisiae mlh1 rad18 strain growth inhibition; at 50.0 µM; stronger effect = higher value
Outline: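 Yeast w/ defined DNA-repair lesions; compound exposure; growth vs vehicle controls → % inhibition.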

Measured: growth inhibition

CC(CN1CCCCC1)NC(=O)c1scnc1-c1ccccc1 (stereo not drawn)
inactive: [1] -5.45% | [2] -10% | [3] -9.15% | [4] -2.5% | [5] -1.55% | [6] -4.55%

CCN(CC)CCCC(C)Nc1ccnc(/C=C/c2ccc(Cl)cc2)c1 (stereo not drawn)
inactive: [1] 2.75% | [2] -1.2% | [3] -16.1% | [4] -2.55% | [5] -39.5% | [6] -19%

CC1(C(=O)O)NC(C(=O)O)Cc2c1[nH]c1ccccc21 (stereo not drawn)
inactive: [1] 26.5% | [2] -13.2% | [3] 3.15% | [4] 3.65% | [6] 13.3%

[O-][N+](=Nc1cccc(Cl)c1)c1cccc(Cl)c1
inactive: [1] 19.7% | [2] -30.9% | [3] 24.9% | [4] 16.1% | [6] 15.1%

O=[N+]([O-])c1ccc(O)c(S(=O)(=O)O)c1
inactive: [1] 8.55% | [2] -20.6% | [3] 7.65% | [4] 15.7% | [5] -0.45% | [6] 4.1%

CCCCCCCCOC(=O)c1ccccn1
inactive: [1] -6.75% | [2] 0.3% | [3] -8.05% | [4] -59% | [6] -3.2%

CC(=O)OCC1OC(OC2=C(CC=C(C)C)C(=O)c3ccccc3C2=O)C(OC(C)=O)C(OC(C)=O)C1OC(C)=O (stereo not drawn)
inactive: [1] -7.2% | [2] 3.85% | [3] -17.4% | [4] -15% | [5] -12.7% | [6] -6.6%

c1ncc2[nH]cnc2n1
inactive: [1] -14.6% | [2] -4.1% | [3] -11.6% | [4] -69.2% | [6] 6.3%

O=P(O)(O)OCC(O)CO (stereo not drawn)
inactive: [1] -4.6% | [2] -7.3% | [3] 8.95% | [4] 25.3% | [5] -22.1% | [6] -10.5%

CCOC(=O)c1ccc(NC(=S)P(=O)(c2ccccc2)c2ccccc2)cc1
inactive: [1] 41.5% | [2] 10.2% | [3] 42.8% | [4] 30.7% | [6] 39.8%

CCCCC/C=N/Nc1nc(C)cc(=O)[nH]1
inactive: [1] 4.85% | [2] -5.6% | [3] -8.95% | [4] 15.7% | [6] 4.4%

COC(=O)c1[nH]c(=O)c(C#N)c(C(=O)OC)c1C(=O)c1ccccc1
inactive: [1] 5% | [2] -6.4% | [3] 10.5% | [4] 19.2% | [5] -25.1% | [6] 12%

O=C(O)CCCCNC(=O)c1ccccc1
inactive: [1] 19.6% | [2] -14.4% | [3] 3.25% | [4] 12.3% | [5] -4.8% | [6] 9.4%

OCC1OC(OC2C(O)C(CO)OC2(CO)OC2OC(CO)C(O)C(O)C2O)C(O)C(O)C1O (stereo not drawn)
inactive: [1] -18.1% | [2] -7.95% | [3] -31.8% | [4] -3.15% | [6] -14.7%

CCCNc1ccc(C2=NCCCN2)cc1
inactive: [1] 0.55% | [2] -19.1% | [3] -3.9% | [4] 7.25% | [5] 17.5% | [6] -1.5%

Nc1ccc(CC(=O)O)c(N)c1
inactive: [1] 0.55% | [2] -7.8% | [3] -4.6% | [4] -6.25% | [6] -0.4%

Cc1cc(/C=C/c2ccc3cc(N(C)C)ccc3[n+]2C)c(C)n1-c1ccccc1
active: [1] 87.2% | [2] 87.2% | [3] 92.8% | [4] 93.2% | [6] 95.8%

COc1ccc2c(NCCCCCCCCNc3c4ccccc4nc4cc(OC)ccc34)c3ccccc3nc2c1
active: [1] 90.8% | [2] 91.4% | [3] 91.8% | [4] 89.3% | [6] 88.3%

C=CCNC(=O)c1ccc(OC)cc1
inactive: [1] 12.5% | [2] 6.5% | [3] 22.5% | [4] 1.7% | [6] 5.7%

OCc1cccc2ccccc12
inactive: [1] 27.6% | [2] 25.9% | [3] 13.9% | [4] -27.4% | [5] 3.6% | [6] 24.5%

O=C(Cc1ccccc1)Cc1ccccc1
inactive: [1] -1.55% | [2] -5% | [3] -0.45% | [4] -3.3% | [5] -8.65% | [6] 13.6%

N#CC1(Nc2ccc3c4c(cccc24)CC3)CCCCC1
inactive: [1] 0.8% | [2] 7.2% | [3] 15.1% | [4] 16% | [6] 12.5%

CC(O)COc1ccc(-c2ccccc2)cc1 (stereo not drawn)
inactive: [1] 5.5% | [2] -2.9% | [3] 33% | [4] 15.9% | [6] 19.9%

CC1=C(/C=C/C(C)=C/C=C/C(C)=C/CO)C(C)(C)CCC1
inactive: [1] 14.8% | [2] 4.45% | [3] -3.15% | [4] 10.7% | [6] 6.55%

CC(=O)NC(N)=S
inactive: [1] 2.3% | [2] 3.75% | [3] -23.1% | [4] -3.05% | [5] -3.25% | [6] -7%

COc1cc2c(cc1O)CC[C@@H]1C2CC[C@@]2(C)C1CC[C@@H]2O (stereo partly drawn)
inactive: [1] -11.6% | [2] -13.4% | [3] -15.2% | [4] -26.6% | [5] -13.8% | [6] 18.3%

O=C(/C=C/C(=O)c1ccccc1)c1ccccc1
inactive: [3] 28.1%

CC(=O)Nc1cccc(Cl)c1C
inactive: [1] 17.6% | [3] 1.35% | [4] 4.9% | [5] 8.85% | [6] -0.35%

CCn1c(=O)n(C)c2c(=O)n(C)c(=O)n(C)c21
inactive: [1] 21.6% | [3] -13.3% | [4] 1% | [5] 1.4% | [6] 2.2%

O=C1C[C@H](c2ccccc2)[C@H](c2ccccc2)C1
inactive: [1] 24.2% | [3] 10.4% | [4] -4.25% | [5] -5.55% | [6] 9.8%

CCOC(=O)C/C(C)=N\O
inactive: [1] 4.05% | [3] 7.9% | [4] 8.45% | [5] 9.15% | [6] 2.4%
